The source of these data is PubChem BioAssay.

In experiment [1] the test system is Plasmodium falciparum Sir2 (PF13_0152, Sir2A). The experiment can be described thus: pfSir2 binders on small-molecule microarrays, primary screen, biochemical, small-molecule microarray, 635 nm fluorescence (AID 1098).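 Note: score merges spot fluorescence intensity with its signal-to-noise ratio.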 As to conditions: small-molecule microarray binding, fluorescence 635 nm; higher = more signal.
Experiment [2] in a line: small-molecule microarray binders of probe aDKK1, primary screen, biochemical, biotinylated probe, 635/667 nm fluorescence (AID 1099).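 Note: score merges 667nm spot fluorescence with signal to noise across triplicate slides.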 The following applies: higher = more signal.
Experiment [3] is described as follows: small-molecule microarray binders of probe aCHRDL2, primary screen, biochemical, biotinylated probe, 635/667 nm fluorescence (AID 1100). The following applies: higher = more signal.
The nature of experiment [4]: splicing luciferase reporter signal modulators, primary screen, spliceosome inhibition project, cell-based, HEK293, splice +/- reporter (AID 1101).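 Note: HEK293 cells carrying a splicing-competent luciferase reporter gene; test concentration not given here.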 As to conditions: luminescence, 24 h, higher = more signal, called active from +8 up or from −8 down.
Experiment [5] deals with Fibroblast growth factor 10 (Homo sapiens) (UniProt O15520). The experiment can be described thus: FGF10 binders on small-molecule microarrays, primary screen, biochemical, small-molecule microarray, 635 nm fluorescence (AID 1102). As to conditions: FGF10 binding, fluorescence 635 nm, higher = more signal.
Experiment [6] concerns glycogen synthase kinase-3 (GSK3A per assay name; protocol says GSK3B). The experiment can be described thus: GSK3 binders on small-molecule microarrays, primary screen, biochemical, small-molecule microarray, 635 nm fluorescence, GSK3A (AID 1103). Note: the record names both GSK3A and GSK3B. The following applies: small-molecule microarray binding, fluorescence 635 nm; higher = more signal.
Experiment [7] deals with Epidermal growth factor receptor (Homo sapiens) (UniProt P00533). The experiment is described as follows: EGFR binders on small-molecule microarrays, primary screen, biochemical, small-molecule microarray, 635 nm fluorescence (AID 1104).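 Note: score merges 667 nm emission intensity with spot signal to noise over triplicate slides.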 As to conditions: EGFR binding, higher = more signal.
Experiment [8] deals with Follistatin-related protein 3 (Homo sapiens) (UniProt O95633). The experiment can be described thus: FSTL3 binders on small-molecule microarrays, primary screen, biochemical, small-molecule microarray, 635 nm fluorescence (AID 1105).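 Note: score merges emission near 667 nm and signal to noise per printed spot across three slides.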 The following applies: FSTL3 binding, higher = more signal.
In experiment [9] the target is Dickkopf-related protein 1 (Homo sapiens) (UniProt O94907). The experiment is described as follows: DKK1 binders on small-molecule microarrays, primary screen, biochemical, small-molecule microarray, 635 nm fluorescence scan (AID 1106).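 Note: score merges emission near 667 nm with signal to noise over three replicate slides.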 As to conditions: DKK1 binding, higher = more signal.
The subject of experiment [10] is Inhibin beta A chain (activin A). The experiment can be described thus: INHBA (activin A) binders on microarrays, primary screen, biochemical, small-molecule microarray, 635 nm fluorescence scan (AID 1107).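 Note: mouse activin A protein probed at 4.33 µg/mL on printed slides; score merges bound-protein fluorescence near 667 nm with spot signal-to-noise.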 As to conditions: small-molecule microarray binding, higher = more signal.
The subject of experiment [11] is Human papillomavirus type 1a protein E7 (residues 44-93). The experiment can be described thus: HPV1a E7 fragment binders on microarrays, primary screen, biochemical, small-molecule microarray, residues 44-93, 635 nm fluorescence (AID 1108).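 Note: E7 fragment applied at 1 µg/mL in TBST for 1 h at 4 C; score combines spot fluorescence with its signal to noise ratio.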 The following applies: small-molecule microarray binding, fluorescence 635 nm; higher = more signal.
Experiment [12] is described as follows: modulators of HCV replicon luciferase signal, primary screen, HCV replication inhibitor project, Huh7 cells, luciferase reporter (AID 1109).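 Note: huh7 hepatoma cells harbouring a luciferase neomycin HCV replicon reporter; luciferase luminescence as measure of HCV replicon replication; test concentration not given here.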 As to conditions: 48 h, higher = more signal.
Experiment [13] addresses Left-right determination factor 2 (Homo sapiens) (UniProt O00292). The experiment can be described thus: LEFTY2 binders on small-molecule microarrays, primary screen, biochemical, small-molecule microarray, 635 nm fluorescence scan (AID 1110). As to conditions: LEFTY2 binding, higher = more signal.
Experiment [14] addresses Calmodulin-1 (Homo sapiens) (UniProt P0DP23). The experiment can be described thus: CALM1 binders on microarrays, EGTA buffer, profiling panel, biochemical, small-molecule microarray, Cy5-labelled CALM1 (AID 1111).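 Note: labelled calmodulin applied in Tris saline Tween buffer holding calcium plus EGTA and DTT.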 The following applies: Cy5-CALM1 binding fluorescence, higher = more signal.
For experiment [15] the target is unchanged. The experiment is described as follows: calcium-bound CALM1 binders on microarrays, profiling panel, artefact control for SMM control-protein annotation, biochemical, small-molecule microarray, Cy5-labelled CALM1, plus calcium (AID 1112).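 Note: score merges spot fluorescence with signal to noise from triplicate slides.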 The following applies: Cy5-CALM1 binding fluorescence, higher = more signal.
The nature of experiment [16]: small-molecule microarray binders of probe aWnt5a, primary screen, biochemical, biotinylated probe, 635/667 nm fluorescence (AID 1113).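 Note: score merges 667 nm fluorescence intensity with signal-to-noise per printed feature.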 The following applies: higher = more signal.
The nature of experiment [17]: small-molecule microarray binders of probe aShh, primary screen, biochemical, biotinylated probe, 635/667 nm fluorescence (AID 1114).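 Note: probe is biotin-labelled aShh protein from a stem cell growth factor screen; measures binding of labelled protein to compounds printed on the slide; score merges feature fluorescence at 667 nm with signal-to-noise.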 As to conditions: higher = more signal.
A short description of experiment [18]: small-molecule microarray binders of probe aNog, primary screen, biochemical, biotinylated probe, 635/667 nm fluorescence (AID 1115).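 Note: probe is biotinylated aNog protein used at 0.15 µg/mL for 1 h at 4 C; z-score combines 667 nm fluorescence of each spot with its signal to noise.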 As to conditions: higher = more signal.
Experiment [19] has as its target Torsin-1A-interacting protein 1 (Homo sapiens) (UniProt Q5JTV8). The experiment is described as follows: LAP1 binders from COS7 cell lysate, primary screen, small-molecule microarray, 635/667 nm fluorescence (AID 1116). The following applies: COS7-hLAP1 lysate binding, 635 nm fluorescence, higher = more signal.
Experiment [20] deals with Alpha-bungarotoxin (Bungarus multicinctus) (UniProt P60615). The experiment is described as follows: alpha-bungarotoxin binders on microarray, profiling panel, artefact control for SMM control protein annotation, biochemical, small-molecule microarray, Alexa647 label, 635/667 nm fluorescence (AID 1117). The following applies: alpha-BTX-A647 binding fluorescence, higher = more signal.

Structures are written as SMILES. The source made the active and inactive calls.

Sequence of Epidermal growth factor receptor (Homo sapiens) (P00533 whole entry, looked up): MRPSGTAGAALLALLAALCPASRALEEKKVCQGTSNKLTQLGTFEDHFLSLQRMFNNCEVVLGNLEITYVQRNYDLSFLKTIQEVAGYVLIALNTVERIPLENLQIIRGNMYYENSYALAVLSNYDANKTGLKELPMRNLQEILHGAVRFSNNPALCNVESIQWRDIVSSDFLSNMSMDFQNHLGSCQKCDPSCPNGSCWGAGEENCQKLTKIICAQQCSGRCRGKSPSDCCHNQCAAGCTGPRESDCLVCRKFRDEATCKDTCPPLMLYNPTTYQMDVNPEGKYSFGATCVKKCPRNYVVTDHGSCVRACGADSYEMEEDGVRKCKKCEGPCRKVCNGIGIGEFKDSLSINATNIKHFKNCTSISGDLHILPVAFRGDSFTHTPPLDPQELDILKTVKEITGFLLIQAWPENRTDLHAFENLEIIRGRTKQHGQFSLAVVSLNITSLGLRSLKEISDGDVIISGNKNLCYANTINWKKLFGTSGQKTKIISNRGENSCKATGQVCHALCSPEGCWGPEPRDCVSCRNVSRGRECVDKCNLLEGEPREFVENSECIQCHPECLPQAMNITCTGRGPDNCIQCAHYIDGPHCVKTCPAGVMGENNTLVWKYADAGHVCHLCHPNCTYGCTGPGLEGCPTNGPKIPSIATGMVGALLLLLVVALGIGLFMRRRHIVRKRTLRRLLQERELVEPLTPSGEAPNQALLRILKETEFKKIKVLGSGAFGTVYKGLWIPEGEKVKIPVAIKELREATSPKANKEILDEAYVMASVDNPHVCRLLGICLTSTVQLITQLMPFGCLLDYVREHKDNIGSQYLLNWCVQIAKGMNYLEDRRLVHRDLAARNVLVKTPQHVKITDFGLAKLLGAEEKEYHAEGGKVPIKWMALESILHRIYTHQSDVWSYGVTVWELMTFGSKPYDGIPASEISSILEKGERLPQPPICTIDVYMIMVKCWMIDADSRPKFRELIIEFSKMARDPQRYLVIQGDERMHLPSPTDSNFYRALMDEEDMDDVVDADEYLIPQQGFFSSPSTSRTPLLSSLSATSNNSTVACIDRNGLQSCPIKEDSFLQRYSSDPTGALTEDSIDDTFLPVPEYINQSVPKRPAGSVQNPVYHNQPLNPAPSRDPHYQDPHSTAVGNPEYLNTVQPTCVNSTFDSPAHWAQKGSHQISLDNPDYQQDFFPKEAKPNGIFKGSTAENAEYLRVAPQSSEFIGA
Sequence of Fibroblast growth factor 10 (Homo sapiens) (O15520 whole entry, looked up): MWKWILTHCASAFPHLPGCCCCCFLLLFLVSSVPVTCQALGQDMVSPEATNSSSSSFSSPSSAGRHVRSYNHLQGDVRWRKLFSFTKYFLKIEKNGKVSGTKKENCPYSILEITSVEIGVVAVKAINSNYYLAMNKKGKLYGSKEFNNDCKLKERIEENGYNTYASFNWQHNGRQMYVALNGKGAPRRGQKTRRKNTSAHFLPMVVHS
Sequence of Follistatin-related protein 3 (Homo sapiens) (O95633 whole entry, looked up): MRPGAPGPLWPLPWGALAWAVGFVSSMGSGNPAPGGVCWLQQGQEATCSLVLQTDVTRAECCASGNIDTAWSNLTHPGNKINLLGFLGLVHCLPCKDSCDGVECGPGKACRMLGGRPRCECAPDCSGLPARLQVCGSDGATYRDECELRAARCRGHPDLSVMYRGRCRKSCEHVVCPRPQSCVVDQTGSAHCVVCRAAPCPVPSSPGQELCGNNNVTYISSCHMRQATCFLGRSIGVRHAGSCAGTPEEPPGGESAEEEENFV
Sequence of Dickkopf-related protein 1 (Homo sapiens) (O94907 whole entry, looked up): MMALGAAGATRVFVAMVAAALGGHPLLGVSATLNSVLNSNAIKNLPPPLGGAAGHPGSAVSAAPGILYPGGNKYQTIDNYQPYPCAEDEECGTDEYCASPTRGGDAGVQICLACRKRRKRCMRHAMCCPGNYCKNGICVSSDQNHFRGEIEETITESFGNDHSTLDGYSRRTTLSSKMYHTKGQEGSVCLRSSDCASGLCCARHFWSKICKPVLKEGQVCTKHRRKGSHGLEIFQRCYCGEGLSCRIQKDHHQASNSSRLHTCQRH
Sequence of Alpha-bungarotoxin (Bungarus multicinctus) (P60615 whole entry, looked up): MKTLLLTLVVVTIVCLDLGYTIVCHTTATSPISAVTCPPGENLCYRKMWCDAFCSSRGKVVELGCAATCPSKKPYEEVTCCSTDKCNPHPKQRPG
Sequence of Left-right determination factor 2 (Homo sapiens) (O00292 whole entry, looked up): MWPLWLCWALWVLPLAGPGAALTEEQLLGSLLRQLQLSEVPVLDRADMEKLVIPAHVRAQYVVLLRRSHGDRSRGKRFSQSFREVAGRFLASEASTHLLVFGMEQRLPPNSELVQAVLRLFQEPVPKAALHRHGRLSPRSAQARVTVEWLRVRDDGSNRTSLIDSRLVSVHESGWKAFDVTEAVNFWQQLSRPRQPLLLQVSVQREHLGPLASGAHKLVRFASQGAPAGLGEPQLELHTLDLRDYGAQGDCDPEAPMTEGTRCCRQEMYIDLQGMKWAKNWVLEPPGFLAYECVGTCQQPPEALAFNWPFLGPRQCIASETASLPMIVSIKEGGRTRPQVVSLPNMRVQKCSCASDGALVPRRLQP
Sequence of Torsin-1A-interacting protein 1 (Homo sapiens) (Q5JTV8 whole entry, looked up): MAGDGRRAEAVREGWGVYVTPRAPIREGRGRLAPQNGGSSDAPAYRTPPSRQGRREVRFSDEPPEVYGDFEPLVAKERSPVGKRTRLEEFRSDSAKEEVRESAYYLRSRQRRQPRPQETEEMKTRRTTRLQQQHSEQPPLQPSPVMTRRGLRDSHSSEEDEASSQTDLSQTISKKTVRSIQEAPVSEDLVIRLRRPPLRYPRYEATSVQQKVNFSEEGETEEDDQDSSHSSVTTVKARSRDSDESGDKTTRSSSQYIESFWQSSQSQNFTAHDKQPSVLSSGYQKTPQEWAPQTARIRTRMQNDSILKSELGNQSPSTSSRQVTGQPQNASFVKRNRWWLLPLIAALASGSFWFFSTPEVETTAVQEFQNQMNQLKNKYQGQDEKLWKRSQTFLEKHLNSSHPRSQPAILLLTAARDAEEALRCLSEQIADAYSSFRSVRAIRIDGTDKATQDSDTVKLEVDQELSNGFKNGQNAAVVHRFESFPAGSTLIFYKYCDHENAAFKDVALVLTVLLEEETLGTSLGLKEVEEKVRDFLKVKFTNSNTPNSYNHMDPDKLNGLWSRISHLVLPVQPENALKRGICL

On to `CCOC(=O)C[C@H]1[C@H](OC(=O)c2ccc(C(=O)c3ccccc3)cc2)[C@@H](NC(=O)c2ccccc2)c2cc(OCCCO)ccc2N1C(=O)c1ccccc1`, for which the composite z-score was 0.576 in experiment [1]; 0.188 in [2]; -0.0053 in experiment [3]; 0.656 in experiment [5]; 0.0643 in experiment [6]; 0.168 in [7]. Also, the composite z-score came to 0.84 in experiment [8]; 0.112 in experiment [9]; 0.136 in experiment [10]; 1.09 in experiment [11]; 0.224 in experiment [13]; 0.461 in experiment [14]. The composite z-score in experiment [15] was 0.168; in experiment [16], 0.0102; in [17], -0.0769; in experiment [18], -0.234; in experiment [19] it was 0.63; in [20], 0.872. In addition, the z-score is 0.0733 (inactive) in experiment [4] and -1.33 in [12].

Turning to `O=C(NC1CC1)[C@@H]1c2ccccc2C(=O)N(C2Cc3ccccc3C2)[C@H]1c1ccc(CO)cc1`, the composite z-score is 0.188 in [1]; -0.053 in experiment [2]; 0.438 in [3]; 0.467 in experiment [5]; 1.3 in experiment [6]; 0.473 in [7]. Also, the composite z-score in experiment [8] was 0.53; in experiment [9], 0.951; in experiment [10] it was 0.338; in [11], 1.32; in experiment [13] it was 0.716; in experiment [14], -0.199. The composite z-score in experiment [15] is -0.253; in experiment [16], -0.0512; in [17], -0.457; in experiment [18] it was -0.608; in [19] it was 0.599; in [20] it was 0.154. Further, the z-score in [4] is 0.199 (inactive); in experiment [12], -0.865.

For the compound `Cc1ccc(S[C@]2(C(=O)O)CC(=O)N(C(C)C)[C@@H]2c2ccc(CO)cc2)cc1`, the composite z-score in experiment [1] is 0.161; in [2] it was -0.11; in experiment [3], 0.34; in experiment [5], 0.224; in [6] it was -0.207; in experiment [7] it was -0.468. In addition, the composite z-score was 0.147 in [8]; 0.0142 in experiment [9]; 0.754 in experiment [10]; 0.253 in [11]; -0.193 in experiment [13]; -0.0058 in [14]. The composite z-score was -0.529 in [15]; -0.12 in experiment [16]; 0.216 in experiment [17]; -0.294 in [18]; 1.42 in [19]; 0.644 in [20]. Moreover, the results for the z-score in experiment [4] and in [12] were -0.448 (inactive) and -0.625, respectively.

As to `CCCCCCc1nc(-c2ccc(-c3ccc(Cl)c(Cl)c3)o2)cc2c1[Si](C(C)C)(C(C)C)O[C@H]2c1ccccc1`, the composite z-score in experiment [1] was 0.0593; in experiment [2] it was -0.294; in experiment [3] it was 0.0787; in experiment [5] it was -0.515; in experiment [6], -1.26; in [7], -0.287. For the same compound, the composite z-score in experiment [8] was -0.737; in experiment [9] it was 0.0981; in experiment [10], 0.62; in experiment [11], -0.545; in experiment [13] it was -0.0324; in experiment [14], -0.365. The composite z-score was 0.077 in experiment [15]; -0.264 in experiment [16]; 0.0723 in experiment [17]; -0.141 in experiment [18]; -0.741 in experiment [19]; 0.622 in experiment [20]. Moreover, the values for the z-score in experiment [4] and in experiment [12] were -0.112 (inactive) and -0.674, respectively.

Consider `O=C(CS)NCCCCCNC(=O)[C@@H]1C[C@@H]2C(=O)NCC(=O)N2[C@@H]1c1ccc(O)cc1`, for which the composite z-score in experiment [1] was 0.793; in experiment [2] it was -0.179; in [3], 0.347; in [5], 0.528; in experiment [6], 0.692; in [7], 0.17. Besides, the composite z-score is 0.157 in experiment [8]; -0.109 in experiment [9]; 0.606 in [10]; 0.722 in experiment [11]; 0.31 in experiment [13]; -0.0523 in [14]. For the same compound, the composite z-score in experiment [15] was -0.109; in experiment [16] it was -0.165; in experiment [17] it was -0.0709; in experiment [18] it was -0.122; in [19], -0.0104; in experiment [20], -0.581. Further, the z-score in [4] was 0.0774 (inactive); in experiment [12] it was 0.627.
